Inconclusive results are not listed. A call without a number means that no potency is given here. Activity calls are given as the source filed them. The call rests on the fitted dose curve.
Potency means the concentration at half of the fitted maximal effect.

Chain of Retinoic acid receptor RXR-alpha (Homo sapiens) (P19793 whole entry, looked up): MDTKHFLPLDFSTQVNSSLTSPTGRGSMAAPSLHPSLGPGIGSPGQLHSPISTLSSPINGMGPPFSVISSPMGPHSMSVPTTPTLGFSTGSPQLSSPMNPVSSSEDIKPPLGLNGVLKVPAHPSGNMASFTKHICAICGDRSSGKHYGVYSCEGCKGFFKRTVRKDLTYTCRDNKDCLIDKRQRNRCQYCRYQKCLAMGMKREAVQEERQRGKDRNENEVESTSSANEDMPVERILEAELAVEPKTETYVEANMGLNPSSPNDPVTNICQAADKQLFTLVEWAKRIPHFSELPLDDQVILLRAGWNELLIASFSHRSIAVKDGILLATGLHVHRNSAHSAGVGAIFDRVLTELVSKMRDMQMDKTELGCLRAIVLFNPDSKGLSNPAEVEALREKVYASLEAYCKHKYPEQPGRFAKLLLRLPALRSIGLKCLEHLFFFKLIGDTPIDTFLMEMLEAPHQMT

In the assay the target is Retinoic acid receptor RXR-alpha (Homo sapiens) (UniProt P19793). Nature of the assay: qHTS assay to identify small molecule agonists of the RXR signaling pathway (AID 1159527). Further: nearly all actives have a fitted effect of over 35% in size. To be noted: HEK293T RXRa-UAS-bla, beta-lactamase ratio, 16 h; series mostly up to 76.8 µM. The source says:
U.S. Tox21 Program National Center for Advancing Translational Sciences [NCATS] NIH Chemical Genomics Center [NCGC] U.S. Environmental Protection Agency [EPA] National Institutes of Environmental Health Sciences [NIEHS] National Toxicology Program [NTP] U.S. Food and Drug Administration [FDA] Tox21 Assay Overview: The Retinoid X receptor (RXR), a nuclear hormone receptor expressed in liver, spleen, placenta, epidermis, central nervous system. These receptors are able to form homo and heterodimers with other nuclear receptors and due to this heterodimerizing ability, RXR functions as master regulators producing diverse physiological effects. Three subtypes of RXR exist; alpha, beta and gamma. Retinoid X receptor alpha (RXR-alpha) has potential roles in metabolic signaling pathways, skin alopecia, dermal cysts, cardiac development, insulin sensitization etc. Therefore screening environmental chemicals on RXR-alpha signaling can be used for the studies focused on such therapeutic applications. For quantification of RXR-alpha ligands signaling, GeneBLAzer RXR alpha-UAS-bla HEK 293T (Life Technologies, Carlsbad, CA) cells containing a beta-lactamase reporter-gene under control of Retinoid X receptor-alpha response element were used to screen Tox21 10K library.
Tox21 Assay Protocol Summary: RXR-alpha HEK 293T cells were dispensed at 2,000 cells/6 uL of assay medium containing 2% charcoal-stripped FBS using a Multidrop Combi (ThermoFisher Scientific, Waltham, MA) dispenser. The assay was performed in black wall/clear-bottom 1536-well plates (Greiner Bio-One North America Inc. Monroe, NC). 9-cis retinoic acid was used as a positive control in the agonist mode screen. After the assay plates were incubated at 37 C and 5% CO2 for 5 hr, 23 nL of compounds dissolved in DMSO, positive controls or DMSO only were transferred to the assay plate by a Pintool station (Kalypsys, San Diego, CA). The assay plates were incubated at 37 C and 5% CO2 for 16 hr. One uL of LiveBLAzer B/G FRET substrate (Life Technologies) was added using a Flying Reagent Dispenser (Aurora Discovery, San Diego, CA) and the plates were incubated at room temperature for 2 hr. Fluorescence intensity (405 nm excitation, 460/530 nm emission) was measured using an Envision plate reader (PerkinElmer, Shelton, CT).
For orientation: qHTS replaces the single test concentration by a dilution series.
For the molecule `CCCCCCCCc1ccc(Nc2ccc(CCCCCCCC)cc2)cc1`, the Potency entry was “inactive”. Consider `Nc1c(Br)cc([N+](=O)[O-])cc1Br`, for which the Potency result was “inactive”. On the same count and under the same terms, the result for `Cc1ccc(C=O)cc1` reads “inactive”; that for `O=C1OCc2ccccc21`, “inactive”; that for `c1ccc2occc2c1`, 12.3 µM (active). Consider `C=C(C)CCO`, for which the Potency entry was “inactive”.

Consider `CCn1c2ccccc2c2ccccc21`, for which the Potency result was “inactive”. As to `CCC(=O)OC/C=C(\C)CCC=C(C)C`, the Potency result was “inactive”. As to `Nc1ccc2c(S(=O)(=O)O)cccc2c1S(=O)(=O)O`, the Potency result is “inactive”. The same measure, in the same setting: the same measure for `[Cl][Eu]([Cl])[Cl]`: “inactive”. On to `C=C[Si](C)(C)Cl`, for which the activation was 0.333% [at 6.98 µM] (inactive).

Turning to `CCc1cccc(CC)c1`, the Potency result was “inactive”. For the molecule `COc1cc2ncnc(Nc3cccc(Cl)c3)c2cc1OC`, the activation was -15.1% [at 15.8 µM] (inactive). For the molecule `O=[N+]([O-])c1ccc(CO)cc1`, the Potency result is “inactive”. For the molecule `O=C(Nc1ccc([N+](=O)[O-])cc1)Nc1ccc([N+](=O)[O-])cc1` (tested in a mixture with another compound), the Potency result was “inactive”. The same measure, in the same setting: the result for `Cc1cccc2c1ccc1ccccc12` reads “inactive”; that for `CCOC=C(C(=O)OCC)C(=O)OCC`, “inactive”; that for `C1CCSC1`, “inactive”. The same measure, in the same setting: the result for `Oc1cccc2c(O)cccc12` reads “inactive”; that for `COc1cc(OC)nc(NC(=O)NS(=O)(=O)Nc2ccccc2C(=O)N(C)C)n1`, “inactive”; that for `SC1CCCCC1`, “inactive”. Still for that read-out and setting: the result for `C/C(=N\[Si](C)(C)C)O[Si](C)(C)C` reads “inactive”; that for `CCOC(=O)C1=NN(c2ccc(Cl)cc2Cl)C(C)(C(=O)OCC)C1` (stereo not given), “inactive”. Take `[Cl][Sc]([Cl])[Cl]`: the Potency result was “inactive”. Same read-out and setting: the result for `Cc1cc(C)c(O)c(C(C)(C)C)c1` reads “inactive”. On the same count and under the same terms, the same measure for `O=C1CCC(=O)N1`: “inactive”; for `CC1(C)[C@H](C(=O)OCc2cccc(Oc3ccccc3)c2)[C@@H]1C=C(Cl)Cl`: “inactive”.

For the molecule `CCOC(=O)[C@H](O)[C@@H](O)C(=O)OCC`, the Potency entry was “inactive”. On the same count and under the same terms, the result for `NC(=O)c1ccccc1Cl` reads “inactive”. Consider `CC/C=C(\C)C=O`, for which the Potency entry was “inactive”. Take `C/C=C/C(=O)C1=C(C)C=CCC1(C)C`: the Potency entry is “inactive”. Turning to `C=C1CC[C@H]2O[C@]2(C)CC[C@@H]2[C@@H]1CC2(C)C`, the Potency entry is “inactive”.

As to `CC(Cc1ccc(O)c(O)c1)C(C)Cc1ccc(O)c(O)c1` (stereo not given), the Potency entry is “inactive”.

Regarding `CSc1nnc(C(C)(C)C)c(=O)[nH]1`, the Potency entry was “inactive”.

In the case of `O=c1[nH]cccc1O`, the Potency result is “inactive”. For the molecule `Nc1ccc(F)c([N+](=O)[O-])c1`, the Potency result was “inactive”. Still for that read-out and setting: the result for `CCN(CC)c1ccc(C=O)c(O)c1` reads “inactive”. Turning to `Cn1c(=O)[nH]c2ncn(C)c2c1=O`, the Potency entry was “inactive”.

Take `Cc1ccc(C2OC[C@@H]3OC(c4ccc(C)cc4)O[C@H]([C@H](O)CO)[C@@H]3O2)cc1` (stereo not given in full): the Potency result is “inactive”. Same read-out and setting: the result for `CCOc1nc(F)cc2nc(S(=O)(=O)Nc3c(Cl)cccc3C(=O)OC)nn12` reads “inactive”.

The record behind these values is PubChem BioAssay (Tox21).
